Results: PubChem BioAssay AID2553 (Johns Hopkins Ion Channel Center, 2010)
In all, about 310,000 compounds went through this assay and about 3,300 (1.1%) were called active.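 How the source made its calls: active means B-score under library mean minus 3 SD, initial fluorescence not abnormally high, positive integrated signal ratio; inactive means the rest.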 Shown is part of a subset that was picked to be rich in actives.

Each compound was assayed against Short transient receptor potential channel 6 (Mus musculus) (UniProt Q61143) (assay: mouse TRPC6 channel inhibitors, primary screen, cell-based, HEK293, membrane potential dye (AID 2553;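 on B-score: B-score derived from integrated fluorescence ratio over the kinetic read; more negative B-score means stronger inhibition of depolarization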)). Conditions: ACh-evoked depolarization, at 10 µM; stronger effect = lower value.
Short transient receptor potential channel 6 (Mus musculus), sequence (Q61143 whole entry, looked up): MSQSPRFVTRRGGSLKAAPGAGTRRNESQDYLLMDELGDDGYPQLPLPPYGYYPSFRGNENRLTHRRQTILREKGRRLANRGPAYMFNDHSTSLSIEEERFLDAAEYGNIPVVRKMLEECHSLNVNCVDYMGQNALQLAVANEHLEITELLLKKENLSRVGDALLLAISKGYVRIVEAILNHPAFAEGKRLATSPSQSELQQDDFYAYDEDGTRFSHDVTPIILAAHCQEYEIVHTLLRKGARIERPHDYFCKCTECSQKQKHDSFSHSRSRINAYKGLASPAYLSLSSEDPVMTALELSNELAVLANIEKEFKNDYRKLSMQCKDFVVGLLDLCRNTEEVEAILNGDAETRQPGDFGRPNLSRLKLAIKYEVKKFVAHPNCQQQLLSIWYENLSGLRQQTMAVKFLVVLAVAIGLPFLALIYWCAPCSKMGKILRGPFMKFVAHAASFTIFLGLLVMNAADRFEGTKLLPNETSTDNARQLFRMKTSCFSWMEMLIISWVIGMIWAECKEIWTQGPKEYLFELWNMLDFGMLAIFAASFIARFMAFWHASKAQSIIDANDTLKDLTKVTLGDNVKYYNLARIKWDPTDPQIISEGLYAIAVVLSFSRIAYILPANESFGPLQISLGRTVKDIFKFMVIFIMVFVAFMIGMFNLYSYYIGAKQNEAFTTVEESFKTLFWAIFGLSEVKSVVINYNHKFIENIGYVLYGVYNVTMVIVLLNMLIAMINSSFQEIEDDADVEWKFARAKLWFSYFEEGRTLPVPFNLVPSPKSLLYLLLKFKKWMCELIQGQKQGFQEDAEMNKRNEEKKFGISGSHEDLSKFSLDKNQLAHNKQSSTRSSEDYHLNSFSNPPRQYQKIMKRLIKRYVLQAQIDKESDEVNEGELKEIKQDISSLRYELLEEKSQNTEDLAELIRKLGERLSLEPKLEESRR

B-score, active:
CCc1ccc2nc(N(CCCN(C)C)C(=O)c3ccc4c(c3)OCCO4)sc2c1 -6.22
CN1CCN(C(=O)N2c3ccccc3CCc3ccccc32)CC1 -6.16
CCOC(=O)N1CCC(NC(=O)CN2C(=O)COc3ccc(C(C)(C)C)cc32)CC1 -7.85
CC(NCc1ccccc1OC1CCCC1)c1ccccc1 (configuration not stated) -8.19
CC(C)(C)n1nnnc1C(c1ccc2ncccc2c1)N1CCSCC1 (configuration not stated) -11.5
CCN1CCN(c2nc(Nc3cc(OC)ccc3OC)nc(Nc3cc(OC)ccc3OC)n2)CC1 -5.02
CCCCc1nc(NCCN)c(C#N)c2c1CSC(C)(C)C2 -5.09
CCN(CC)c1ccc2cc(C(N)=O)/c(=N\NC(=O)c3ccncc3)oc2c1 -7.68
N=c1c2c(-c3ccccc3)c(-c3ccccc3)n(Cc3ccccc3)c2ncn1CCCO -7.35
CCN1CCN(c2ccc([N+](=O)[O-])cc2C(=O)c2ccc(Cl)cc2)CC1 -6.09
O=C(CN1CCCCCC1)N1c2ccccc2Sc2ccc(C(F)(F)F)cc21 -5.15
O=C1CC(c2ccccc2)=NN1c1ccc([N+](=O)[O-])cc1 -8.01
COc1ccccc1C1SCCN1C(=O)c1ccc([N+](=O)[O-])cc1 (configuration not stated) -9.98
C[C@H](NC(=O)OC(C)(C)C)c1nnc(SCC(=O)Nc2ccc(Br)cc2)o1 -6.61
CCCCN(CCCC)CC(O)Cn1c2ccccc2c(=O)c2ccccc21 (configuration not stated) -5.74
CC(C)(C)NCc1cc(Br)ccc1OC1CCCC1 -6.86

B-score, inactive:
CC(=O)NC(C)c1nc2ccccc2n1Cc1ccccc1F (configuration not stated)
COC(=O)c1ccccc1NC(=O)C1(S(=O)(=O)c2ccc(Cl)cc2)CC1
COc1ccc2c(c1)C=CC1(O2)N(CCO)c2ccccc2C1(C)C (configuration not stated)
CC(C)C(=O)N1c2ccccc2NC2=C(C(=O)CCC2)C1c1ccc(N(C)C)cc1 (configuration not stated)
NC(=O)c1cc2ccccc2o/c1=N/NC(=O)c1cccc(F)c1
Cc1ccc2c(c1)N(CC(=O)N1CCCC(C)C1)C(=O)CO2 (configuration not stated)
COc1ccc(Cn2c(=O)cc(C)[nH]c2=S)cc1
CN=C1C=C/C(=N/N=c2\ccn(O)cc2C)C=C1C
Cn1c(=O)cc(OCCCC(=O)N2CCN(Cc3ccc4c(c3)OCO4)CC2)c2ccccc21
CC(NC(=O)c1ccc(N2CCNCC2)c([N+](=O)[O-])c1)C12CC3CC(CC(C3)C1)C2 (configuration not stated)
COc1ccccc1/C=C/CN1CCC(CO)(Cc2ccccc2)CC1
Cc1ccc(S(=O)(=O)N(Cc2ccccc2)c2ccccn2)cc1[N+](=O)[O-]
CN1CCN(c2ccc(NC(=O)c3ccccc3)cc2)CC1
CCOc1ccccc1NC(=S)N1CCN(c2cccc(C)c2C)CC1
C=CCSC(CC)(CC)C(N)=O
CC(=O)N1CCC(N(C(=O)Nc2ccc(Cl)cc2)C(C)C)CC1
COc1ccc(NC(=O)C2CCN(S(=O)(=O)c3ccc4[nH]c(=O)oc4c3)CC2)c(OC)c1
Cc1nnc(C)n1/N=C/c1ccc(C(C)C)cc1
NS(=O)(=O)c1ccc(CCNC(=O)CCCn2c(SCC(=O)N3CCCC3)nc3ccsc3c2=O)cc1
O=C(COC(=O)CC1CC2CCC1C2)NC(=O)NC1CCCC1 (configuration not stated)
Clc1ccc(C2=CSC3=Nc4cccc5cccc(c45)N23)cc1
COc1ccc([C@@H]2[C@@H]3C(=O)N(C(C)(C)C)C(=O)[C@@H]3[C@]3(Cc4ccccc4)C(=O)N(c4cccc(Br)c4)C(=O)N23)cc1
O=S(=O)(c1ccc(F)cc1)N1CCN=C1SCc1cccc(F)c1
CCC(C)(C)N=C(NC#N)Nc1cccnc1
CCc1ccccc1NC(=O)CN(c1ccc(OC)cc1OC)S(=O)(=O)c1ccccc1[N+](=O)[O-]
CCOc1ccc2nc(N(CCCN(C)C)C(=O)c3ccc(C(=O)c4ccccc4)cc3)sc2c1
CC(=O)NS(=O)(=O)c1ccc(N/C(N)=N/c2nc(C)cc(C)n2)cc1
COc1nc(N=C(N)N)nc2c(C)cccc12
O=C(NCc1ccc(Cl)cc1)NCc1ccc(Cl)cc1
Cc1ccc(NC(=O)COC(=O)CNC(=O)c2ccc(Cl)cc2Cl)cc1S(=O)(=O)N1CCOCC1
CCC(=O)NC(Nc1nc2ccc(C)cc2s1)(C(=O)OC)C(F)(F)F (configuration not stated)
O=C(CSc1cccc[n+]1[O-])c1ccc(Cl)cc1
Cc1ccc(CN2CCN(Cc3ccc4ncccc4c3)CC2CCO)cc1 (configuration not stated)
CC(=O)Oc1cccc(C(=O)Nc2ccccc2NC(=O)c2cccc(OC(C)=O)c2)c1
Cc1nc(/N=C(\N)NC(=O)NC2CCCCC2)nc2ccccc12
Cn1c(NC(=O)c2ccc3c(c2)OCO3)cc(=O)n(C)c1=O
Cc1ccc(-c2nc(COC(=O)c3c(C)noc3C)cs2)cc1
Cc1ccc(C(O)P(=O)(OC(C)C)c2ccc(N(C)C)cc2)cc1 (configuration not stated)
Cc1cc(NC(=O)C(C)SCC(=O)Nc2ccccc2N2CCCCC2)no1 (configuration not stated)
Cc1cc(S(=O)(=O)NCC(C)C)ccc1OCC(=O)NC1CC1
Cc1ccccc1CS(=O)(=O)CC1(O)CCN(C(=O)c2cccc(C(F)(F)F)c2)CC1
CCN(C(=O)Cc1c(C(=O)O)n(CC)c2ccccc12)c1ccccc1C
O=C(NNS(=O)(=O)c1ccccc1)c1cnn(-c2ccc(Cl)cc2)c1C(F)(F)F
COc1cc(NC(=O)CCS(=O)(=O)c2ccc3c(c2)oc(=O)n3C)cc(OC)c1
Cc1c(C(=O)N(C)CCc2cnn(C)c2)oc2c(F)cccc12
Cc1cc(C)c2oc(C(=O)Nc3ccc(S(=O)(=O)Nc4nccc(C)n4)cc3)cc(=O)c2c1
COc1ccc(S(=O)(=O)NCCOc2ccccc2)cc1F
COc1cc(C2C(C(=O)c3cccs3)=C(O)C(=O)N2CCN2CCOCC2)ccc1OCCC(C)C (configuration not stated)
CCc1ccc(N(C(=O)c2csnn2)C(C(=O)NC2CCCCC2)c2cccnc2)cc1 (configuration not stated)
Cc1cc2oc(=O)cc(CN3CCN(Cc4ccccc4)CC3)c2cc1C
CC1(C)COC(c2cccn2Cc2ccccc2Cl)=N1
